Cav32 inh – Cav3.2 calcium influx blockers – cell-based, Fluo-4 calcium fluorescence, FDSS, MLSMR library, primary screen | AID 449739, 2010 | B-score at 10 µM | Voltage-dependent T-type calcium channel subunit alpha-1H (Homo sapiens), O95180 | Cav3.2-expressing cells; hits give low values | hit rate 4% among 100,000;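 active = single-dose well whose peak fluorescence ratio is a statistical outlier from its plate by either plate-standardised score or position-corrected B-score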
CYP2C9 act – human CYP2C9 activators, primary screen, biochemical, luminescence; activation factor at 5 µM; recombinant CYP2C9, luciferin-H conversion; hits give high values; factor 1 = untreated enzyme, 0 = blocked; Cytochrome P450 2C9 (Homo sapiens), P11712; hit rate 1.4% among 96,000; AID 1024, 2008;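 active = activation factor of 2 or more for CYP2C9 at a 5 µM dose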;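 note: 0 = sulfaphenazole-blocked wells and 1 = vehicle-only wells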
Target sequence (P11712 whole entry, looked up): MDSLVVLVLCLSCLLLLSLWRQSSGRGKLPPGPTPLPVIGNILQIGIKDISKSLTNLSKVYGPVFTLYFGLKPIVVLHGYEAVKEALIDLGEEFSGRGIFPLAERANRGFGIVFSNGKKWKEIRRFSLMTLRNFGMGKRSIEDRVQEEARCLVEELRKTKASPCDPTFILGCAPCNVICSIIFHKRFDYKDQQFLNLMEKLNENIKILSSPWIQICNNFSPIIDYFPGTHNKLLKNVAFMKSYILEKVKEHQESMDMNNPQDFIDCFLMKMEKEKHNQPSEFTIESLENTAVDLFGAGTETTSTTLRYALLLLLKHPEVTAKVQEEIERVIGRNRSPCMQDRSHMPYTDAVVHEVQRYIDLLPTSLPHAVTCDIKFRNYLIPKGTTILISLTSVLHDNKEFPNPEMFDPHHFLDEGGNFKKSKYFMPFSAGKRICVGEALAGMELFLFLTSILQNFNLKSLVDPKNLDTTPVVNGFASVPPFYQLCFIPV
CYP2C19 act – human CYP2C19 activators, primary screen, biochemical, luminescence. activation factor at 5 µM. AID 1025, 2008. Cytochrome P450 2C19 (Homo sapiens), P33261. 96,000 tested, under 10 active. recombinant CYP2C19, luciferin-H EGE luminescence; hits give high values; 0 = fully inhibited enzyme, 1 = untreated enzyme;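 active = activation factor of at least 2 at 5 µM in the primary screen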;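 note: 0 = wells with 2.5 mM tranylcypromine and 1 = vehicle-only wells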
CYP2C9 inhib – blockers of cytochrome P450 2C9 activity – biochemical, luminescence, ADME assay, primary screen; CYP2C9 Supersomes, luciferin-H conversion; inhibition, % at 5 µM; hit rate 20% among 96,000;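 active = blocking of liver enzyme CYP2C9 beyond about 50% at 5 µM, limit read from the data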
CYP2C19 inh – blockers of cytochrome P450 2C19 activity – biochemical, luminescence, ADME assay, primary screen; P33261; CYP2C19 Supersomes, luciferin-H EGE luminescence, 30 min; hit rate 21% among 96,000; inhibition, % at 5 µM;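 active = CYP2C19 inhibition above a set limit at 5 µM in the primary screen, cut at about 50% in these data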;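 note: plate controls were negative control wells for no effect and 2.5 mM tranylcypromine positive control for full effect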
Numbers without * were called inactive; / = no result shown. Hits are enriched below; roughly 27% of the tested compounds scored in any of these assays.

SMILES | Cav32 inh | CYP2C9 act | CYP2C19 act | CYP2C9 inhib | CYP2C19 inh
Cc1ccc(CNc2ccc(N3CCOCC3)c(C(=O)O)c2)s1 | 0.43 | 1.1 | 1 | -6 | -5
C=CCOc1ccc(CNc2nccs2)cc1OC | 0.085 | / | / | / | /
COc1cccc(-c2nnc3sc(-c4ccc(Cl)cc4)nn23)c1 | / | 0.3 | 0.6 | 66* | 36
CCOc1ccc(NC(=O)N[C@@H](CCSC)C(=O)OC)cc1 | 0.91 | 1.1 | 1.2 | -13 | -18
O=C(NC(Nc1ncc(S(=O)(=O)c2ccc([N+](=O)[O-])cc2)s1)(C(F)(F)F)C(F)(F)F)c1ccc(Cl)cc1 | / | 0.1 | 0.9 | 88* | 12
CN1C(=O)C2(C(C#N)=C(N)Oc3c2oc(CO)cc3=O)c2ccccc21 (configuration not stated) | 0.26 | 1.1 | 1.1 | -7 | -12
Cc1cc(C)cc(NC(=O)C2CCCC2)c1 | 0.33 | 0.9 | 0.7 | 12 | 33
Cc1ccc(C(=O)CCNc2ccc(Cl)cc2)o1 | -0.91 | 0.6 | 0.1 | 37 | 92*
C/C=C/c1ccc(OCCN2C(=O)NC(C)(C)C2=O)c(OC)c1 | -1.8 | 0.9 | 0.6 | 11 | 37
Brc1ccc(Oc2nnnn2-c2ccccc2)cc1 | -2.2 | 0.2 | 0 | 81* | 100*
CCOC(=O)CSc1nc2c(c(=O)n(C)c(=O)n2C)n1CCCc1ccccc1 | -0.84 | 0.3 | 0.4 | 73* | 57*
Cc1oc2c(c1C(=O)Nc1cccc3ccccc13)CCCC2 | -3.9 | 0.2 | 0.2 | 81* | 85*
CC(=O)Oc1cc2cccc(OC(C)=O)c(=O)c2c(OC(C)=O)c1OC(C)=O | -0.011 | / | / | / | /
O=C(CCn1cnc2ccccc2c1=O)Nc1ccc(S(=O)(=O)N2CCCC2)cc1 | 1.2 | 0.6 | 0.9 | 41 | 5
Cc1ccc2c(c1)C(c1ccncc1)=NNC(c1ccc(C(C)C)cc1)=N2 | -0.37 | 0.9 | 0.6 | 9 | 38
O=C(CSc1nc2cccnc2n1Cc1ccccc1)NC1CCCCC1 | -2.7 | / | / | / | /
O=C(c1nn(Cc2ccccc2)c(=O)c2ccccc12)N1CCN(C/C=C/c2ccccc2)CC1 | -6.7* | 0.2 | 0.6 | 82* | 41
COc1ccc(-c2cc([C@H]3[C@@H]4C=CCC[C@@]4(C)C(=O)N3Cc3ccccc3)ccc2F)cc1OC | -0.72 | / | / | / | /
CCOc1nc2ccccc2nc1NS(=O)(=O)c1ccccc1 | -0.036 | 0.6 | 1.1 | 39 | -9
CCNc1c2c3c(cccc3n(C)c1=O)C(=O)c1ccccc1-2 | -9.2* | 0.5 | 0.8 | 53* | 18
COc1ccc(Cl)cc1NC(=O)CSc1nnc(-c2ccncc2)n1CC1CCCO1 (configuration not stated) | 0.12 | 0.5 | 0.4 | 49 | 60*
CC1=CC(C)=Nc2ccccc2N1 | 1 | 0.9 | 0.9 | 12 | 14
Cc1ccc(-c2csc3nc(C)n(-n4cccc4)c(=O)c23)o1 | -0.88 | 0.9 | 0.7 | 8 | 29
COCOc1ccc(/C=C/C(=O)c2c(O)cc(OCOC)cc2OCOC)cc1 | 0.12 | / | / | / | /
COc1ccc(Cn2c(C)nc3oc4cc(OC)ccc4c(=O)c3c2=O)cc1 | 1.5 | 0.6 | 0.7 | 43 | 30
SMILES | Cav32 inh | CYP2C9 act | CYP2C19 act | CYP2C9 inhib | CYP2C19 inh
COC(=O)c1[nH]c2cccc(Cl)c2c1NC(=O)CN(C)C1CCCCC1 | -2.3 | 0.4 | 0.5 | 63* | 48
COc1ccc(CCN(Cc2cc3cc(C)c(C)cc3nc2Cl)C(=O)C2CC2)cc1 | -2.6 | 0.8 | 0.7 | 23 | 26
O=C(c1ccc(S(=O)(=O)N2CCCC2)cc1)N1CCCc2ccccc21 | 0.54 | 0.1 | 0 | 88* | 97*
C[C@H](NC(=O)Nc1cccc(C(F)(F)F)c1)C(=O)O | 0.97 | / | / | / | /
CCOc1ccc(-c2nn3c(-c4ccc(F)cc4)nnc3s2)cc1 | 0.046 | / | / | / | /
CC(C)C(=O)Nc1ccccc1N1CCN(C(=O)c2ccccc2)CC1 | -0.025 | 0.4 | 0.3 | 63* | 68*
CCOc1ccc(NC(=O)c2cnsn2)cc1 | -0.0093 | 0.6 | 0.4 | 42 | 62*
COc1ccc(N(CC(=O)Nc2cc(C)ccc2OC)S(=O)(=O)c2c(C)noc2C)cc1 | -2 | 0.3 | 0.4 | 67* | 64*
COc1cc(NC(=O)C2CCN(S(=O)(=O)c3cnc[nH]3)CC2)cc(OC)c1OC | 0.48 | 0.3 | 0.8 | 72* | 20
CCOc1ccc(NS(=O)(=O)c2ccc(NC(=S)NC(=O)C(C)C)cc2)cc1 | -2.4 | 0 | 0.2 | 95* | 82*
O=C(NC1CCCCC1)C(c1ccco1)N(Cc1cccnc1)C(=O)C1COc2ccccc2O1 (configuration not stated) | -0.59 | 0.2 | 0.2 | 76* | 84*
O=C(Cn1cc2c(n1)CCCC2)NCc1cccc(Cl)c1 | 0.36 | 1.9 | 0.5 | -93 | 48
O=C(Nc1cnn(Cc2c(Cl)cccc2Cl)c1)C(c1ccccc1)c1ccccc1 | / | 0.1 | 0.8 | 87* | 15
Cn1c(=O)c2c(nc(Br)n2Cc2ccccc2Cl)n(C)c1=O | 0.11 | 0.6 | 0.2 | 44 | 77*
COc1ccc(-n2c(/C=C(\C)O)nc(=O)c3c(C)cc(C)nc32)cc1 | -0.89 | 0.7 | 1 | 27 | 5
CCOc1ccc2nc(NCCNC(=O)C3CC3)c(C)cc2c1 | 0.49 | 0.5 | 0.4 | 52* | 56*
O=C(Cc1ccccc1)N/N=C/c1ccccc1OCc1ccc(Cl)cc1 | -0.75 | 0.4 | 0.8 | 62* | 24
COc1cccc(C2=NOC(C(=O)NCc3ccc(F)cc3)C2)c1 (configuration not stated) | / | 1.3 | 0.6 | -30 | 44
O=C(Cn1cc2c(n1)CCCC2)Nc1ccccc1Br | -0.44 | 0.3 | 0.1 | 67* | 90*
CC(NC(=O)NC1CCCCC1)C(c1cccs1)N1CCN(C)CC1 (configuration not stated) | 0.99 | 0.9 | 1 | 11 | -2
CCCOc1ccc(CC(CC(=O)O)(C(=O)O)C(=O)O)cc1 | 0.00083 | 1.1 | 1 | -6 | 1
CN(C)c1nc(OCCNC(=O)COc2ccc(Cl)cc2Cl)nc(N2CCOCC2)n1 | -0.33 | 0.2 | 0.5 | 82* | 50
Cc1cc(=O)oc2cc(OCC3CC(c4ccc(Br)cc4)=NO3)ccc12 (configuration not stated) | -0.82 | 0.7 | 0.8 | 30 | 24
CCN(Cc1ccccc1)C(=O)CCc1nc(-c2ccc(C)cc2)no1 | -7.5* | 0.1 | 0.2 | 88* | 81*
COC(=O)C1CCN(C(=O)c2ccc(SC)cc2OC)CC1 | 1 | 0.9 | 0 | 12 | 99*
